Screens as filed in PubChem BioAssay.
DT40 TDP1 no CPT – qHTS for Inhibitors of human tyrosyl-DNA phosphodiesterase 1 (TDP1): qHTS in cells in absence of CPT | DT40 Tdp1-/- hTDP1 cells, no CPT, ATP luminescence, 48 h | Potency, µM (doses to about 46.2 µM), without a hit: at the top dose activity change, negative = growth inhibition, most hits filed as inhibitors | 420,000 compounds, 15% hits | AID 686978, 2013; note: potency is the fitted concentration of half-maximal effect; nearly all actives have a fitted effect of over 55% in size
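Growth kinetics read by CellTiter-Glo luminescence after ≥48 hr at 37 °C. Cells: DT40 Tdp1-/- stably carrying human TDP1, 400 per well, compound exposure in the absence of CPT (DMSO vehicle).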
IL1B secr inh – inhibitors of inflammasome signaling (IL-1 beta secretion); THP-1 LPS/ATP IL-1B secretion, AlphaLISA, 16 h; active compounds read low; activity change, % at 57.5 µM; 360,000 compounds, 4.7% hits; AID 743279; in the data active = activity change below about -50%; inconclusive = mostly about -30% to -49%
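THP-1 cells pretreated 1 hr with compounds (up to 57.5 uM final), then stimulated with LPS (250 ng/mL final) plus ATP (1.25 mM final); secreted IL-1B measured by AlphaLISA after 16 hr, decreased signal indicating inhibition.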
VP16 counter – Gal4-VP16 reporter inhibition counter-screen; 310,000 compounds, 3.5% hits; Potency, µM (series often up to 53.6 µM), for the others: at the top dose activity, negative = inhibition, actives largely listed as inhibitors; Drosophila S2 Gal4-VP16 UAS-luciferase, luminescence, 20 h;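 note: Gal4-VP16 expression switched on by copper sulfate through the metallothionein promoter; potency is the fitted concentration of half-maximal effect; nearly all actives have a fitted effect of over 50% in size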
TDP1 cell CPT – growth inhibition of DT40 Tdp1-/-;hTDP1 cells with camptothecin (screen for TDP1 inhibitors). 420,000 compounds, 12% hits. chicken DT40 Tdp1-/-;hTDP1 cells + 20 nM CPT, ATP luminescence, 48 h. Potency, µM (doses to about 46.2 µM), for inactives: at the top dose activity change, negative = growth inhibition, actives largely listed as inhibitors. AID 686979; note: potency is the fitted concentration of half-maximal effect; nearly all actives have a fitted effect of over 55% in size
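Chicken DT40 Tdp1-/- cells complemented with human TDP1, 400 cells/well, exposed to compounds plus 20 nM camptothecin for at least 48 h at 37 C; viability read as ATP content by CellTiter-Glo luminescence.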
ELG1 repair inh – ELG1-dependent DNA repair inhibition. HEK293T ELG1-luciferase reporter, luminescence, 16 h; DNA damage induced by 5-fluorouridine. Potency, µM (titrated, usually from 46.1 µM), for inactives: top-dose activity change, negative = inhibition, usual class: inhibitors. 330,000 compounds, 2.3% hits; note: potency is the fitted concentration of half-maximal effect; nearly all actives have a fitted effect of over 55% in size
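DMSO vehicle served as the neutral condition. Each well held 2,000 cells given 5-fluorouridine plus compound; after 16 hr at 37 °C/5% CO2, ONE-Glo was added and luciferase measured 30 min later.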
RORg inh – ROR gamma (mouse) transcription inhibition; Drosophila S2 Gal4-RORgamma UAS-luciferase reporter, 20 h; AID 2551; Potency, µM (series often up to 53.6 µM), without a hit: top-dose activity change, negative = inhibition, actives largely listed as inhibitors; 310,000 compounds, 5.4% hits; note: potency is the fitted concentration of half-maximal effect; nearly all actives have a fitted effect of over 60% in size
Target sequence (P51450 whole entry, looked up, the tested form may be a part): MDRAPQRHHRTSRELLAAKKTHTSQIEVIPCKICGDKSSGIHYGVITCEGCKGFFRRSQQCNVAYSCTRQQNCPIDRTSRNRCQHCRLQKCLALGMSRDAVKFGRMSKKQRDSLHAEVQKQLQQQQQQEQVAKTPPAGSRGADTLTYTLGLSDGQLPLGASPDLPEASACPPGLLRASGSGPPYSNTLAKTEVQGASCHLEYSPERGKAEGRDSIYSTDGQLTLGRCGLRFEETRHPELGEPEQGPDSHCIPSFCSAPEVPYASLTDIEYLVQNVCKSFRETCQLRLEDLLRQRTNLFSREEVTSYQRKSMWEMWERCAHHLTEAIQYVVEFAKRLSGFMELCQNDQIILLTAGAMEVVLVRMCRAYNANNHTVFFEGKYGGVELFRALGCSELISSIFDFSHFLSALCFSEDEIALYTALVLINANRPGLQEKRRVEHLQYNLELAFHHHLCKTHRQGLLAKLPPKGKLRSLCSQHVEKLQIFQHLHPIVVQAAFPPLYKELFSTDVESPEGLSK
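Luciferase reporter read in Schneider cells carrying Gal4-RORγ (mouse) and UAS-Photinus luciferase; cells given compound 1 h before 700 uM copper sulfate induction, then incubated 20 h at ambient temperature.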
Starred values were filed as active, the others as inactive; ? = inconclusive; nt = no result given; [ ] = dose if it differs, or a comment. This is a sample that favours compounds with a hit; in the whole collection about 21% have one here. Unless noted, calls come from the whole dose curve; as a rule, active = well fitted curve in the direction sought with a large enough effect; inconclusive = small, poorly fitted or top-dose-only effect, or another doubt; inactive = no such curve, though single readings can be large; an effect the other way counts as inactive or inconclusive. % is set by controls: 0 for no effect and ±100 for the full control effect.

SMILES	DT40 TDP1 no CPT	IL1B secr inh	VP16 counter	TDP1 cell CPT	ELG1 repair inh	RORg inh
COC(=O)c1c(-c2cccs2)csc1NC(=O)CN1CCOCC1	?	?	-8.7%	-29.5%	?	-10.2%
O=C(c1cccc(F)c1)N1CCC2(CCCN(c3ccccn3)C2)CC1	?	nt	5.8%	?	nt	-1.8%
CC1(c2ccc3ccccc3c2)NC(=O)N(CC(=O)N2CCN(S(=O)(=O)c3ccccc3F)CC2)C1=O (stereo not given)	23.1µM*	-2.5	-20.7%	?	?	?
COCCNc1nc2cc(-c3ccccc3OC)sc2c(=O)n1C	13µM*	40.7	nt	18.4µM*	nt	nt
CC1(C)CCCN(C(=O)c2coc(=O)c(Br)c2)C1	0.82µM*	10.9	-2.9%	0.92µM*	?	5.8%
CCC(=O)OC(OP(=O)(CCCCc1ccccc1)CC(=O)N1C[C@H](C2CCCCC2)C[C@H]1C(=O)O)C(C)C (stereo not given in full)	-5.3%	nt	nt	8.1%	nt	nt
CCN1CCN(c2cc(=O)n(Cc3ccc(F)cc3)c(=O)[nH]2)CC1	1.7%	15.9	-9.0%	0.6%	3.5%	5.7%
COc1ccc(CNCCC(c2ccc(OC)cc2)c2ccccc2OC)cc1 (stereo not given)	6.51µM*	-83.1*	-5.8%	18.4µM*	?	-7.3%
O=C1C[C@H]2C=CCc3cccc(c32)CN1Cc1ccc(Cl)cc1	12.6µM*	nt	nt	?	nt	nt
CCCCN(C(=O)c1cccc(S(=O)(=O)N(CC)c2ccccc2)c1)c1c(N)n(CC(C)C)c(=O)[nH]c1=O	-10.1%	0.0	nt	-18.4%	nt	nt
CNc1ncnc2c1ncn2[C@H]1CN(Cc2ccco2)C[C@@H](CO)O1	-11.7%	33.1	nt	1.3%	nt	nt
Cc1cc(C)cc(N2CCn3c2nc2c3c(=O)n(Cc3ccc(Cl)cc3)c(=O)n2C)c1	-6.4%	nt	nt	-2.7%	nt	nt
CCN(CC)CCCNc1oc(/C=C/c2ccccc2)nc1C#N	?	0.0	-2.1%	?	?	-15.7%
COc1ccc(Nc2c(-c3ccc(OC)cc3)nc3cnccn23)cc1	?	94.8	-16.9%	?	-5.6%	16.3%
COc1ccc(C(=O)Nc2ccc(C)cn2)c(OC)c1	?	-10.2	3.98µM*	20.6µM*	?	3.98µM*
Cc1ccc(NC(=O)Nc2ccc3c(c2)OCO3)cc1F	23.9%	?	?	12.5%	?	8.0%
COC(=O)C/C=C\[C@@H](C)[C@@H](/C=N\O[C@@H]1O[C@H](COC(C)=O)[C@H](OC(C)=O)[C@H](OC(C)=O)[C@H]1OC(C)=O)OC	nt	nt	-5.4%[10 µM]	nt	nt	-4.5%[10 µM]
Cc1cccc(CNS(=O)(=O)c2ccc3[nH]c(=O)ccc3c2)c1	-17.9%	nt	nt	?	nt	nt
CC[C@H](C)[C@H]1CNC(=S)N1CC1CCN(CCCC2CCCC2)CC1	?	-28.5	nt	?	nt	nt
COc1cc(Cl)ccc1OC1(C)CCN(Cc2c(F)cccc2F)C1 (stereo not given)	?	8.9	nt	?	nt	nt
O=C(Nc1ccc(Br)cc1F)c1ccc2nc(CCc3ccccc3)oc2c1	11.6µM*	nt	nt	7.31µM*	nt	nt
CC(CCc1ccco1)NC(=O)Nc1cccc(F)c1 (stereo not given)	-6.4%	-0.6	22.5%	-24.6%	-3.6%	31.4%
CC(C)OCCCNC(=O)CSc1c2c(nc3ccc(Cl)cc13)CCCC2	23.1µM*	nt	nt	?	nt	nt
Cc1nc2c(-c3ccccc3)c(C)nn2c(C)c1CCC(=O)NCc1ccccc1	?	nt	nt	-21.2%	nt	nt
COc1cc(OC)c2c(-c3cccc(-c4cccc(C)c4)c3)cc(=O)oc2c1	3.66µM*	85.8	-6.5%	4.11µM*	?	1.8%
SMILES	DT40 TDP1 no CPT	IL1B secr inh	VP16 counter	TDP1 cell CPT	ELG1 repair inh	RORg inh
CCN(CC(=O)Nc1ccccc1SC)Cc1nc2ccccc2c(=O)[nH]1	2.06µM*	65.5	0.794µM*	0.651µM*	3.9%	0.224µM*
O=C(NCc1cccnc1)C(=O)C1C(=O)Nc2ccccc21 (stereo not given)	0.8%	-10.1	4.8%	-2.4%	-2.0%	3.9%
CCOC(=O)/C(=C\c1cn(C)c2ccccc12)[N+](=O)[O-]	?	-85.1*	0.0%	?	?	?
COc1ccc(-c2csc(NC(=O)c3c(OC)cccc3OC)n2)cc1	?	-17.8	-3.2%	-29.5%	0.8%	0.1%
Cc1cccc(Nc2ccc(NCc3ccccc3)nn2)c1	-13.7%	?	-8.6%	?	?	-15.0%
CCN(CC)C(=S)Nc1ccc([N+](=O)[O-])cc1	-22.8%	31.1	0.0%	-0.4%	-0.8%	-5.4%
CNCCNS(=O)(=O)c1cccc2cnccc12	?	nt	nt	18.4µM*	nt	nt
CCCCN(C)c1c(C)nc2ccc(C(=O)NCCCn3ccnc3)cn12	-17.5%	10.4	nt	-21.6%	nt	nt
CSc1n[nH]c(NCc2cccs2)n1	-9.2%	-1.6	2.5%	-15.0%	16.9%	20.1%
CN1C(=O)c2cccc3c(S(=O)(=O)Nc4ccccc4F)ccc1c23	-23.8%	-20.5	28.5%	-29.3%	?	-15.1%
CCc1cccc(C)c1NC(=O)c1cc2ccccc2o1	16.4µM*	nt	nt	18.4µM*	nt	nt
O=C(Nc1cc(Sc2ccccn2)cc([N+](=O)[O-])c1)c1cccc(F)c1	?	-22.5	-14.9%	?	?	?
CC(C)c1ccc(CN2CCN(C(=O)CCl)CC2)cc1	0.731µM*	-99.7*	-1.8%	1.16µM*	-0.2%	5.2%
CCN(CC)C(=O)c1sc2c(c1C)c(=O)n(CCc1ccccc1)c(=O)n2Cc1cc(C)ccc1C	2.3%	nt	nt	-1.3%	nt	nt
Nc1nonc1-n1nnc(C(=O)N/N=C/c2ccccc2Cl)c1CN1CCOCC1	-25.0%	4.8	0.6%	3.6%	3.4%	7.5%
O=C(C1CCCN(c2ncnc3c2nc2n3CCCCC2)C1)N1CCN(c2ccc(Cl)cc2)CC1 (stereo not given)	?	-0.9	2.3%	?	?	4.5%
COC(=O)c1sc(NC(=O)c2cc3c(s2)CCCC3)nc1C	20.6µM*	-52.4*	?	-15.7%	?	1.78µM*
O=C(CSc1nnc(Cn2nnc3ccccc32)o1)N(Cc1ccc(F)cc1)c1ccccc1	7.08µM*	-82.4*	?	7.31µM*	-1.0%	?
CC1CN(S(=O)(=O)c2ccc(Cl)c(C(F)(F)F)c2)CC(C)O1 (stereo not given)	?	0.0	-12.2%	?	13.7%	-12.4%
Cc1ccc(C)c(NC(=O)CN(C)C(=O)COc2cccc3c2OC(C)(C)C3)c1	-6.4%	8.1	nt	4.8%	6.6%	nt
CCCOc1ccc(Br)cc1CSC(=N)N	2.06µM*	-85.6*	12.6µM*	6.51µM*	?	?
COc1ccc(NC(=O)c2c(NC(=O)COc3ccccc3)sc3c2CCCCC3)cc1	-7.4%	nt	nt	-1.4%	nt	nt
